# About 79,000 compounds went through this panel and 15% of them were active in at least one assay; those are over-represented in the sample as a whole. Unmarked numbers belong to inactive results. Active and inactive are the calls of the source. Cut-off read from the data, not from the text of the source: active = growth inhibition above about 70%; inactive = the rest.
# Columns and labels:
# [1] = NCI Yeast Anticancer Drug Screen. Data for the rad50 strain (AID 155);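 note: 0% = growth of vehicle-only cultures of the same strain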; details: S. cerevisiae rad50 strain growth inhibition; at 50.0 µM; hits give high values
# Procedure, shortened: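 Growth of the mutant yeast was measured after compound exposure and referenced to vehicle-treated cultures.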
# [2] = NCI Yeast Anticancer Drug Screen. Data for the mec2-1 strain (AID 157); details: S. cerevisiae mec2-1 strain, at 50.0 µM, hits give high values
# Procedure, shortened: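 Cells of the genetically defined mec2-1 yeast strain are incubated with test compound. Inhibition of growth is calculated against vehicle-treated controls.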
# [3] = NCI Yeast Anticancer Drug Screen. Data for the sgs1 mgt1 strain (AID 161);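 note: 0% = growth of cultures given vehicle only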; details: S. cerevisiae sgs1 mgt1 strain, at 50.0 µM, hits give high values
# Procedure, shortened: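 Genetically altered yeast, compound exposure, growth inhibition relative to vehicle.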
# [4] = NCI Yeast Anticancer Drug Screen. Data for the cln2 rad14 strain (AID 165);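 note: 0% = growth equal to vehicle treated cultures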; details: S. cerevisiae cln2 rad14 strain, at 50.0 µM, hits give high values
# Procedure, shortened: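 The screen exposed genetically defined yeast (cln2 rad14) to test compounds and scored growth inhibition relative to vehicle-treated controls.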
# [5] = NCI Yeast Anticancer Drug Screen. Data for the bub3 strain (AID 167); details: S. cerevisiae bub3 mutant strain, at 50.0 µM, hits give high values
# Procedure, shortened: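 Whole-cell yeast assay. The mutant strain was incubated with compounds, and growth inhibition was determined by comparison with vehicle-treated cells.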
# [6] = NCI Yeast Anticancer Drug Screen. Data for the mlh1 rad18 strain (AID 175); details: S. cerevisiae mlh1 rad18 strain growth inhibition; at 50.0 µM; hits give high values
# Procedure, shortened: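 Compound-treated yeast growth, normalised to vehicle controls. Strain bears defined DNA repair mutations.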
SMILES,growth inhibition [1],growth inhibition [2],growth inhibition [3],growth inhibition [4],growth inhibition [5],growth inhibition [6]
N#CCCC(CC#N)S(=O)(=O)O (stereo unspecified),14.3%,1.65%,-7.75%,-54.6%,15.7%,-13.1%
COc1ccccc1N=NC1=C2Nc3ccccc3N=C1N(c1ccccc1OC)C(=S)N2c1ccccc1C,-10.3%,-11.3%,-16.4%,-11.5%,-2.95%,-30.4%
Nc1nnc(Cc2cccc3ccccc23)o1,-1.05%,-11.4%,-13.1%,-0.7%,-15.6%,1.1%
C(=C/c1ccc(/C=C/C=C\c2ccccc2)cc1)/C=C/c1ccccc1,-4.1%,-2.25%,13.8%,-50.6%,-2.1%,-12.2%
CCCCOC(=O)C(C)OC(=O)/C=C\C(=O)OC(C)C(=O)OCCCC (stereo unspecified),7.5%,-7.5%,6.9%,4.05%,2.4%,15.9%
COc1cccc(NC(=O)c2cccc(C(=O)Nc3cccc(OC)c3)c2)c1,7%,5.55%,4.15%,-32.8%,-2.6%,35%
COC1=C(c2ccccc2)P(=O)(Cc2ccccc2)C(C)C1 (stereo unspecified),-6.95%,12.2%,24.6%,-9.1%,48.3%,1.9%
COc1cc(Br)c(CC2c3cc(OC)c(OC)cc3CCN2C)cc1OC (stereo unspecified),-17%,-25.4%,-9.75%,3.2%,-7.95%,-13.4%
CC(C)c1ccc(/C=C2/C=C(c3ccc4ccccc4c3)OC2=O)cc1,-9.25%,-1.7%,-31.8%,-3.75%,-17.8%,-18.9%
O=COCCc1ccccc1,-17.9%,-6.2%,8.35%,5.4%,-8.15%,3.7%
O=C1OC(C(O)C(O)C(O)CO)C(O)C1O (stereo unspecified),-9.65%,-29.9%,-11.7%,-40.2%,28.3%,4.65%
CC(C)(CCC(=O)O)C(=O)O,-4.15%,-34.1%,-30.5%,4.95%,-32.9%,-2.9%
Cc1c(C)n(C)c(=S)n(C)c1=S,4.95%,4.15%,5.8%,31.6%,1.85%,8.65%
COC1CC(NC(C)=O)C(OC(C)=O)C(C)O1 (stereo unspecified),-1.5%,-9.6%,-5.65%,-29.2%,-7.55%,-1.4%
Cc1nc(N)[nH]c(=O)c1CCCNc1ccc(CCCCCCC2(CCl)OCCO2)cc1,12.4%,-0.15%,1.45%,2.9%,17.4%,-9.4%
COc1ccc(C(=O)c2ccc(OC)cc2)cc1,-15.1%,-27.1%,-3.1%,-17.6%,1.6%,-15.1%
O=C(O)C1=NN(c2cc(Cl)c(S(=O)(=O)O)cc2Cl)C(=O)C1,-33.2%,-45.1%,-14.1%,6.1%,-5.85%,-32.9%
Cc1c2oc3c(C)ccc(C(=O)NCCc4ccccn4)c3nc-2c(C(=O)NCCc2ccccn2)c(N)c1=O,5.9%,-8.05%,4.05%,4.9%,-5.45%,-6.9%
Cn1c(=Nc2ccc(Cl)cc2)sc2ccccc21,-8.65%,-31.2%,-21.4%,-36.9%,1.2%,-21.9%
Nc1cccc(CC(N)C(=O)O)c1 (stereo unspecified),-1.95%,-5.55%,-8.7%,-44.1%,-4.5%,1.7%
Oc1c(Cl)cc(N=Cc2ccc(N(CCCCl)CCCCl)cc2Cl)cc1Cl,84.6% (active),41%,93.7% (active),75.2% (active),54.7%,84% (active)

SMILES,growth inhibition [1],growth inhibition [2],growth inhibition [3],growth inhibition [4],growth inhibition [5],growth inhibition [6]
Nc1ccccc1C(=O)CC1OC(=O)c2ccccc21 (stereo unspecified),19.6%,12.1%,7.35%,4%,7.8%,-13.7%
O=C(O)c1cc(Cc2ccc(I)c(C(=O)O)c2)ccc1I,20.9%,2.5%,32.9%,29%,-5.75%,40.5%
Br/C=C\Br,-2.85%,0.15%,-7.45%,28.6%,-12.8%,5.35%
Cc1cc(Cl)ccc1NC(=O)/C(Cc1nc2ccc(C(=O)c3ccccc3)cc2[nH]c1=O)=N/NC(=O)c1ccncc1,21.9%,17.1%,1.45%,-33.7%,4.7%,16.1%
Nc1ncnc2c1nnn2C1C=CC(CP(=O)(O)O)C1 (stereo unspecified),2.65%,8.25%,12.9%,13.2%,-4.5%,27.7%
Cc1nc(N)sc1N=Nc1ccc(Br)cc1Br,85.2% (active),68.8%,86.8% (active),63.1%,46.9%,76.4% (active)
CSc1cc2c(cc1NC(C)=O)Cc1ccccc1-2,13.4%,-3.75%,0.6%,10.5%,9.15%,-13.4%
CSC1=C(c2ccc(Cl)cc2)SC(N2CCCCC2)N1c1ccc([N+](=O)[O-])cc1 (stereo unspecified),0.55%,-0.05%,1.7%,5.2%,5.4%,4.9%
CCC1=CCC(P(=O)(c2ccccc2)c2ccccc2)CC1C (stereo unspecified),-28.8%,-16.4%,-0.15%,12.6%,0.15%,-19.8%
CCCCCC(=O)OCC(CC)CC,-8.05%,-6.55%,-13.3%,-29.6%,-1.05%,5.35%
CC(=O)n1c(N)nc2ccccc21,21.3%,-2.85%,6.95%,3.4%,1.45%,28.8%
O=C(O)CCC(=O)Nc1ccc(F)cc1,9.9%,26.6%,4.7%,-86.3%,7.3%,1%
CCCC1(C)COC(C)(CCC)OC1 (stereo unspecified),-31.6%,-8.3%,-17.9%,-34.4%,-16.9%,-0.45%
Nc1ccc(C2=Nc3ccccc3SC(c3ccccc3O)C2)cc1 (stereo unspecified),24.8%,13.5%,11.5%,19%,50.8%,6%
COC(=O)C1(CC(=O)c2ccc(C)cc2)NC(=S)NC(=O)C1C#N (stereo unspecified),-4.7%,-4.8%,-30.1%,-8.65%,-34.6%,-0.85%
CC1=C(C(=O)Nc2cc(C)ccn2)CCO1,4.55%,-11.4%,-7.2%,-33%,11.7%,15%
CCCCCC(=O)Nc1cc(S(=O)(=O)O)cc2cc(S(=O)(=O)O)cc(O)c12,-24.1%,-15.2%,-8.85%,10.7%,-9.85%,-7.7%
CC(=O)Nc1ccc(Cc2cc([N+](=O)[O-])cc([N+](=O)[O-])c2)cc1,-0.1%,-14.6%,2.75%,-50.9%,24.9%,-18.6%
CC1(C)N=C(N)NC(Nc2ccc(Cl)cc2)=N1,9.6%,9.05%,10.8%,-20.8%,14.6%,33.6%
Cc1cc(Cl)c(Cl)cc1NC(=O)c1ccccc1Cl,1.55%,-11.3%,4%,-9.25%,8.9%,-5.25%

# — PubChem BioAssay (NCI)
